Test [1] can be described thus: anti-His antibody binders, primary screen, artefact control for SMM control protein annotation, biochemical, small-molecule microarray, 635 nm fluorescence (AID 1128).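 Further: score merges feature fluorescence with signal-to-noise for each printed compound spot.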 Particulars: anti-His Alexa647 antibody binding, higher = more signal.
The test system of test [2] is Human papillomavirus type 1a E7 protein (residues 1-88). The experiment in a line: HPV1a E7 small-molecule binders, primary screen, biochemical, small-molecule microarray, residues 1-88, 635 nm (AID 1129). The note with it: small-molecule microarray binding, fluorescence 635 nm; higher = more signal.
The target in test [3] is Focal adhesion kinase 1 (Homo sapiens) (UniProt Q05397). The experiment in a line: small-molecule microarray binders of FAK, primary screen, biochemical, 635/667 nm fluorescence, BSA, DTT (AID 1130).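 Further: composite of spot emission at 667 nm and signal to noise over triplicate slides.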 The note with it: PTK2 binding, 635 nm fluorescence, higher = more signal.
In test [4] the test system is Fibrinogen (Alexa647-labelled). The experiment in a line: fibrinogen binders on compound microarrays, profiling panel, artefact control for SMM control-protein annotation, biochemical, small-molecule microarray, 635/667 nm fluorescence (AID 1131).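 Further: z-score merges 667 nm fluorescence with per-spot signal-to-noise over triplicate slides.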 The note with it: fibrinogen-A647 binding fluorescence, higher = more signal.
Test [5] concerns the target Follistatin (Homo sapiens) (UniProt P19883). The experiment in a line: follistatin binders on small-molecule microarrays, primary screen, biochemical, small-molecule microarray, 635/667 nm fluorescence (AID 1132). Particulars: FST binding, 635 nm fluorescence, higher = more signal.
For test [6], the target named is Fibroblast growth factor 2 (Homo sapiens) (UniProt P09038). The test can be described thus: FGF2 binders on small-molecule microarrays, primary screen, biochemical, small-molecule microarray, 635/667 nm fluorescence (AID 1133). The note with it: small-molecule microarray binding, FGF2, fluorescence 635/667; higher = more signal.
The nature of test [7]: mitochondrial membrane potential change in A549 cells, profiling panel, cell-based, JC-1 fluorescence, basal, 24 h, 100 nL (AID 1138).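 Further: A549 lung adenocarcinoma cells under basal conditions with no added stimulus; test concentration not given here.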 Particulars: higher = more signal.
In test [8] the test system is Lefty1. The experiment in a line: Lefty1 binders on small-molecule microarrays, primary screen, biochemical, small-molecule microarray, 635/667 nm fluorescence (AID 1139). Particulars: small-molecule microarray binding, fluorescence 635/667; higher = more signal.
For test [9], the system named is wheat germ agglutinin (Triticum aestivum), Alexa647-labelled. The test can be described thus: wheat germ agglutinin binders on compound microarrays, profiling panel, artefact control for SMM control-protein annotation, biochemical, small-molecule microarray, 635/667 nm fluorescence (AID 1140).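 Further: score merges 667 nm feature emission with signal to noise over triplicate slides.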 The note with it: WGA-A647 binding, 635 nm fluorescence, higher = more signal.

Test [10] concerns the target Luciferin 4-monooxygenase (Photinus pyralis) (UniProt P08659). The test can be described thus: firefly luciferase enzyme inhibitors, primary screen, biochemical, luminescence, purified enzyme, 2006 set (AID 1141).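 Further: cell-free assay with purified firefly luciferase at 100 ng per well in PBS; test concentration not given here.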 Particulars: SteadyGlo luminescence, 30 min, higher = more signal, called active from +8 up or from −8 down.
Test [11] concerns Wnt5a (protein binding on small-molecule microarray). The test can be described thus: Wnt5a binders on small-molecule microarray, primary screen, biophysical, 635/667 nm fluorescence (AID 1142).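 Further: fluorescence read at 667 nm with signal to noise per printed feature.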 The note with it: 635 nm fluorescence, higher = more signal.
Test [12] can be described thus: cell viability in Huh7 cells, primary screen, cytotoxicity control for HCV replication inhibitor project, CellTiter-Glo luminescence, basal, 48 h (AID 1143).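 Further: Huh7 hepatoma cells carrying a hepatitis C replication reporter with no stimulus; test concentration not given here.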 Particulars: Huh7 HCV replicon, higher = more signal, called active from +8 up or from −8 down.
Test [13] is described as follows: P. aeruginosa biofilm formation inhibitors, primary screen, PAO1 strain, BacTiter-Glo luminescence, LB-PBS (AID 1144). The note with it: 12 h, higher = more signal.
Test [14] can be described thus: CREB reporter modulators without forskolin, primary screen, cell-based, PC12, CRE-LacZ reporter, unstimulated (AID 1145). Particulars: no forskolin, luminescence, 4.5 h, higher = more signal, called active from +8 up or from −8 down.
A short description of test [15]: CREB reporter modulators under forskolin, primary screen, cell-based, PC12, CRE-LacZ reporter, forskolin-stimulated (AID 1146).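 Further: PC12 cells with 6xCRE LacZ reporter stimulated by forskolin 10 µM; beta-galactosidase reporter signal reflecting CREB driven transcription.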 The note with it: luminescence, 4.5 h, higher = more signal, called active from +8 up or from −8 down.
Test [16] has as its target Streptavidin (Streptomyces avidinii) (UniProt P22629). The experiment in a line: streptavidin binders on small-molecule microarray, primary screen, artefact control for SMM compound annotation, biophysical, 635/667 nm fluorescence (AID 1147).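 Further: signal reflects streptavidin binding to arrayed compounds as a control protein.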 The note with it: streptavidin binding, higher = more signal.
Test [17] in a line: small-molecule binders of probe aInhba, primary screen, biochemical, small-molecule microarray, 635/667 nm fluorescence (AID 1148).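 Further: score merges 667nm spot fluorescence with signal-to-noise for antibody binding to printed compounds.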 Particulars: higher = more signal.
Test [18] deals with Torsin-1A (Homo sapiens) (UniProt O14656). The test can be described thus: torsin A binders from cell lysate, primary screen, small-molecule microarray, wild-type, 635/667 nm (AID 1149). Particulars: COS7 hTOR1A-WT lysate, 635 nm fluorescence, higher = more signal.
Test [19] has the same target. The experiment in a line: small-molecule binders of mutant TOR1A in lysate, primary screen, cell lysate, small-molecule microarray, COS7 lysate, 635/667 nm fluorescence (AID 1150).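 Further: score pools 667 nm emission and signal to noise measuring lysate protein binding.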 The note with it: COS7 hTOR1A mutant lysate, 635 nm fluorescence, higher = more signal.
For test [20], the system named is Sonic hedgehog protein (Shh). The experiment in a line: small-molecule binders of Shh protein, primary screen, biochemical, small-molecule microarray, 635/667 nm fluorescence (AID 1151).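 Further: Shh protein binding to compounds spotted on small-molecule microarray slides; score combines spot fluorescence intensity with signal-to-noise across triplicate slides.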 The note with it: small-molecule microarray binding, 635 nm fluorescence; higher = more signal.

Active and inactive are the calls of the source. Unless noted, how the calls were made is not given here.

Sequence of Streptavidin (Streptomyces avidinii) (P22629 whole entry, looked up): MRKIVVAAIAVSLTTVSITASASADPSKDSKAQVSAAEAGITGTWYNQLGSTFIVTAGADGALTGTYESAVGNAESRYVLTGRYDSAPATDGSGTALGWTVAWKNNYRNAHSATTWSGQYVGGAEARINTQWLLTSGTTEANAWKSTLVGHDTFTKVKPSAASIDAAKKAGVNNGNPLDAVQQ
Sequence of Luciferin 4-monooxygenase (Photinus pyralis) (P08659 whole entry, looked up): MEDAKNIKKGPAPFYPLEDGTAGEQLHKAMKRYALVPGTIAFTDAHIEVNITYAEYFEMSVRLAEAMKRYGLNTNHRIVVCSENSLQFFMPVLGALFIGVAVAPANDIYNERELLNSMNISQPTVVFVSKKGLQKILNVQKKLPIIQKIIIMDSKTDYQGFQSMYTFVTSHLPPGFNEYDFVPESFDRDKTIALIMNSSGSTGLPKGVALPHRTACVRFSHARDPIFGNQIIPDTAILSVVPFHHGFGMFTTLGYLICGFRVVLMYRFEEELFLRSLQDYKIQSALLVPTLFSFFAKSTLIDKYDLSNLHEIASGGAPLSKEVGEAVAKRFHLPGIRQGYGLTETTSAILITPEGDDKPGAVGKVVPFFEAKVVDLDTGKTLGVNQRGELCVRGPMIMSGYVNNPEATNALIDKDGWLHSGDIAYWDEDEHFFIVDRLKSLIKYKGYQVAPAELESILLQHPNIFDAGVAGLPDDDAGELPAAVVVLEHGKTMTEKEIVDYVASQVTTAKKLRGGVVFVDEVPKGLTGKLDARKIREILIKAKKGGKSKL
Sequence of Focal adhesion kinase 1 (Homo sapiens) (Q05397 whole entry, looked up): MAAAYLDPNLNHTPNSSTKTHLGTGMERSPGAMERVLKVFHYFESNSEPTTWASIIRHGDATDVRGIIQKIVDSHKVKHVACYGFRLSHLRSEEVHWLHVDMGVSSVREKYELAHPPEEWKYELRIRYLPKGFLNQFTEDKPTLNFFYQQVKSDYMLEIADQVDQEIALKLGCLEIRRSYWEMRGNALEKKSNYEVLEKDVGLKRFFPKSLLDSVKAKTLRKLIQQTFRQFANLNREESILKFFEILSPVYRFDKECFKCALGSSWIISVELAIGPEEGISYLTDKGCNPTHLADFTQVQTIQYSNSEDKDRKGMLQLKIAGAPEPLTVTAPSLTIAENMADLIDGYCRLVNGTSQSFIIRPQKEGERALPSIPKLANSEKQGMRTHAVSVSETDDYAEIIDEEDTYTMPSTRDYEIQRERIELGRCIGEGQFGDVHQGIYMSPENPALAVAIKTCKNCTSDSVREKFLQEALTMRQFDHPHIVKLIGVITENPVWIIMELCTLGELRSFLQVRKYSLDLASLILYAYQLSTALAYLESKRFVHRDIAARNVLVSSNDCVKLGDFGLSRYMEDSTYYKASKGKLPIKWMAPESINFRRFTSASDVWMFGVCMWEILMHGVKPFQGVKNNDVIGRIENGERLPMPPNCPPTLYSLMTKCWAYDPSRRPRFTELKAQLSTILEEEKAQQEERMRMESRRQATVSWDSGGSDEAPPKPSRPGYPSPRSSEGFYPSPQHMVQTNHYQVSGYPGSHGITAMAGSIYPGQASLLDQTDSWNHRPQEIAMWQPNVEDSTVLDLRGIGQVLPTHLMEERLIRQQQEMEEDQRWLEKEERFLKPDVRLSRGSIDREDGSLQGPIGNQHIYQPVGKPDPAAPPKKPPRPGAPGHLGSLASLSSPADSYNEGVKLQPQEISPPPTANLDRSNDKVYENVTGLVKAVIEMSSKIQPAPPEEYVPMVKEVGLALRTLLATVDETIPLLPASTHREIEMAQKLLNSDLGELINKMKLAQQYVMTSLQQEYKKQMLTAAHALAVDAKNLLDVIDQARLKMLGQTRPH
Sequence of Torsin-1A (Homo sapiens) (O14656 whole entry, looked up): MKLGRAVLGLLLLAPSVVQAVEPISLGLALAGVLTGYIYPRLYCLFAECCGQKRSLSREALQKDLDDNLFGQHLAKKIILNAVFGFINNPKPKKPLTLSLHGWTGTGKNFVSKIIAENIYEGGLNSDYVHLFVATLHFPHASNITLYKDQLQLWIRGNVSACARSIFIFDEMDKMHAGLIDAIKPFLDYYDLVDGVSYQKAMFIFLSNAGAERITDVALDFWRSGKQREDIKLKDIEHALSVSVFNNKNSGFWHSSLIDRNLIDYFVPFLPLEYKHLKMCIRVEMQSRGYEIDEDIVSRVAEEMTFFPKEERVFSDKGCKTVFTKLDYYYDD
Sequence of Follistatin (Homo sapiens) (P19883 whole entry, looked up): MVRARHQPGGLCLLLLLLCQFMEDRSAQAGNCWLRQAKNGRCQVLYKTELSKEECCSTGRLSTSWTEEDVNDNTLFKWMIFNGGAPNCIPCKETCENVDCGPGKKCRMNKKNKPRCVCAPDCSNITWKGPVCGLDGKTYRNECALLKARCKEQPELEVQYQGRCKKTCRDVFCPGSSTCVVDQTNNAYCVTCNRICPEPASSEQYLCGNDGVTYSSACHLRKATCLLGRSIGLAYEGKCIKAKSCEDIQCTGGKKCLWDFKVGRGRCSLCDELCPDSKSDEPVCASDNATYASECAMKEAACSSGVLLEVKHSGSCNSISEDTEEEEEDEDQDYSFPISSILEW
Sequence of Fibroblast growth factor 2 (Homo sapiens) (P09038 whole entry, looked up): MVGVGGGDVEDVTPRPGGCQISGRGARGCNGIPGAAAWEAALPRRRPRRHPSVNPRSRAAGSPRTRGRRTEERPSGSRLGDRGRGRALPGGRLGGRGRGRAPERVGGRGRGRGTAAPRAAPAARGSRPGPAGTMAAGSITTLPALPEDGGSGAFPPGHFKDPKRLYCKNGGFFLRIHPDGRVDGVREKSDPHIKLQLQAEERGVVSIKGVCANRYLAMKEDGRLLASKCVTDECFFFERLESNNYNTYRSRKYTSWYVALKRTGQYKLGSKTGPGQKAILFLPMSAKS

Consider `O=C1C2C=CC(C(O)c3cccc4ccccc34)N(Nc3ccccc3)C2C(=O)N1c1ccccc1` (stereo not given), for which the composite z-score in test [1] is 2.24; in test [2] it was 1.17; in [3] it was 1.99; in test [4], 0.971; in test [5], 1.23; in [6], 0.729. Moreover, the composite z-score in test [8] was determined as 0.576; in test [9], 0.753; in test [11], 0.336; in test [16] it was 0.595; in [17] it was 0.0705; in [18], 0.327. Moreover, the composite z-score in [19] was found to be 0.463; in test [20] it was 0.296. For the same molecule, the z-score in [7] is -0.39; in [10] it was -1.05 (inactive); in test [12], -1.3 (inactive); in test [13], -1.46 (inactive); in [14], 0.429 (inactive); in [15] it was -0.637 (inactive).
As to `CCCCC(=C=CC[C@H](O)c1ccccc1OCCO)C[C@H](O)c1ccccn1`, the composite z-score in test [1] is 0.299; in [2] it was 0.0909; in test [3] it was -0.255; in test [4], -0.196; in test [5] it was 1.29; in test [6], 1.37. In addition, the composite z-score in test [8] was 1.15; in [9] it was 0.458; in test [11], -0.135; in test [16] it was 0.597; in test [17], -0.0762; in [18], 0.718. Further, the composite z-score in test [19] amounted to 1.01; in test [20], 1.4. Further, the z-score in test [7] was 0.717; in test [10] it was -0.109 (inactive); in test [12] it was -0.392 (inactive); in test [13], -0.0512 (inactive); in test [14], 6.34 (inactive); in test [15], -0.872 (inactive).
For `C#CCOC(=O)N[C@H](C=CCCCC)c1ccccc1`, the composite z-score is 1.33 in test [1]; 0.95 in [2]; 0.4 in [3]; 0.762 in test [4]; -0.101 in [5]; -0.204 in test [6]. The composite z-score was -1.09 in [8]; 0.817 in test [9]; -0.0582 in [11]; 0.335 in test [16]; 0.0714 in test [17]; 0.28 in test [18]. For the same molecule, the composite z-score in test [19] is 0.0584; in test [20], -0.13. In addition, the z-score was 0.59 in [7]; 0.597 (inactive) in [10]; -0.342 (inactive) in test [12]; -0.604 (inactive) in test [13]; 0.197 (inactive) in test [14]; 0.488 (inactive) in test [15].
`CCOC(=O)C[C@H]1[C@H](OC(=O)Cc2ccc3c(c2)OCO3)[C@@H](NC(=O)c2ccccc2)c2cc(OCCCO)ccc2N1C(=O)c1ccccc1`: the composite z-score is -0.226 in test [1]; 0.669 in test [2]; -0.061 in test [3]; 0.731 in test [4]; 0.392 in [5]; 0.383 in [6]. In addition, the composite z-score in [8] was 0.557; in [9], 1.25; in [11] it was -0.0373; in test [16], 0.243; in test [17], -0.128; in test [18], 0.0229. The composite z-score in [19] is 0.403; in [20] it was 0.85. The z-score in test [7] is 0.673; in test [10], -0.207 (inactive); in [12], -0.363 (inactive); in test [13] it was -0.669 (inactive); in test [14] it was 0.512 (inactive); in [15], 0.484 (inactive).
For `COC(=O)C(CC#Cc1ccc2c(c1)[C@]1(C(=O)N2)[C@H](c2ccc(O)cc2)N2[C@H](c3ccccc3)[C@H](c3ccccc3)OC(=O)[C@H]2[C@@H]1C(N)=O)C(=O)OC`, the composite z-score in test [1] was -2.69; in [2], -1.91; in test [3], -0.627; in test [4] it was -1.96; in test [5], -2.01; in [6] it was -1.44. Further, the composite z-score in test [8] is -2.6; in test [9], -2.35; in test [11] it was -0.206; in test [16], -1.42; in test [17], -0.153; in [18], -1.15. The composite z-score in test [19] was -0.491; in [20], -0.907. Further, the z-score is 1.42 in test [7]; -0.899 (inactive) in test [10]; -1.94 (inactive) in test [12]; -1.56 (inactive) in test [13]; 0.212 (inactive) in test [14]; -0.615 (inactive) in test [15].

The values above are taken from PubChem BioAssay.
